Only some compounds are listed: those with a hit (about 19% of all), similar ones and a draw of the others.
TDP1 cell CPT: qHTS for Inhibitors of human tyrosyl-DNA phosphodiesterase 1 (TDP1): qHTS in cells in presence of CPT | Potency, µM (titrated, usually from 46.2 µM), without a hit: at the top dose activity change, negative = growth inhibition, most hits filed as inhibitors | chicken DT40 Tdp1-/-;hTDP1 cells + 20 nM CPT, ATP luminescence, 48 h | 12% of 420,000 active | AID 686979, 2013; further: potency means the concentration at half of the fitted maximal effect; nearly all actives have a fitted effect of over 55% in size
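Chicken DT40 Tdp1-/- cells complemented with human TDP1, 400 cells/well, exposed to compounds plus 20 nM camptothecin for at least 48 h at 37 C; viability read as ATP content by CellTiter-Glo luminescence.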
TDP1 cell noCPT: qHTS for Inhibitors of human tyrosyl-DNA phosphodiesterase 1 (TDP1): qHTS in cells in absence of CPT. AID 686978, 2013. 15% of 420,000 active. Potency, µM (titrated, usually from 46.2 µM), for the others: at the top dose activity change, negative = growth inhibition, actives largely listed as inhibitors. DT40 Tdp1-/- hTDP1 cells, no CPT, ATP luminescence, 48 h; further: potency means the concentration at half of the fitted maximal effect; nearly all actives have a fitted effect of over 55% in size
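Stably hTDP1-transfected Tdp1-null chicken DT40 cells were treated with library compounds minus camptothecin and grown for at least 48 hr at 37 °C, after which cellular ATP was quantified by luminescence.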
HT1080NT lethal: qHTS for induction of synthetic lethality in tumor cells producing 2HG: qHTS for the HT-1080-NT fibrosarcoma cell line. HT-1080-NT fibrosarcoma viability, CellTiter-Glo ATP luminescence, 48 h. Potency, µM (titrated, usually from 46.1 µM), inactives show at the highest dose activity, negative = less viability, usual class: cytotoxic. 1.6% of 360,000 active. AID 686970, 2013;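 further: NT is the 2HG producing partner of a matched IDH1 knockdown line; potency means the concentration at half of the fitted maximal effect; 0% = DMSO-treated cells and -100% = media-only wells without cells; nearly all actives have a fitted effect of over 55% in size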
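Viability by CellTiter-Glo luminescence after 48 h compound exposure at 37C of HT-1080-NT cells (750/well, RPMI, 5% FBS). % activity scaled between DMSO wells and medium-only wells, then curve-fitted and categorized by curve class.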
HT1080 IDH1KD tx: qHTS for induction of synthetic lethality in tumor cells producing 2HG: qHTS for the HT-1080-IDH1KD cell line; HT-1080 IDH1 knockdown viability, ATP luminescence, 48 h; Potency, µM (titrated, usually from 46.1 µM), without a hit: at the highest dose activity, negative = toxicity, most hits filed as cytotoxic; 2% of 360,000 active;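 further: potency means the concentration at half of the fitted maximal effect; 0% = DMSO wells and -100% = cell-free medium wells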
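In this qHTS, HT-1080 cells depleted of IDH1 are exposed for 48 h at 37 °C to compound titrations. Toxicity is scored from CellTiter-Glo luminescence, with DMSO as full viability and medium alone as none.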
IL-1B inflam inh: qHTS for Inhibitors of Inflammasome Signaling: IL-1-beta AlphaLISA Primary Screen. THP-1 LPS/ATP IL-1B secretion, AlphaLISA, 16 h; active compounds read low. activity change, % at 57.5 µM. 4.7% of 360,000 active. AID 743279, 2014; in the data active means activity change below about -50%; inconclusive means mostly about -30% to -49%
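Secreted IL-1B measured by AlphaLISA bead assay after 16 h compound exposure of THP-1 cells; compounds (final up to 57.5 uM) added 1 h before LPS (250 ng/mL) and ATP (1.25 mM) stimulation; lower signal means less secretion.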
Starred values were filed as active, the others as inactive; [ ] = another dose, or the depositor's remark. Unless noted, the call rests on the fitted dose curve; in most records, active means well fitted curve in the direction sought with a large enough effect; inconclusive means small, poorly fitted or top-dose-only effect, or another doubt; inactive means no such curve, though single readings can be large; an effect the other way counts as inactive or inconclusive. Unless noted, on the % scale 0 is the no-effect control and ±100 the full control effect.

Screening C[C@@H]1CCCCO[C@@H](CN(C)CC2CCCCC2)[C@@H](C)CN([C@H](C)CO)C(=O)c2cc(NS(=O)(=O)c3ccc(Cl)cc3)ccc2O1 returned TDP1 cell CPT 16µM*, TDP1 cell noCPT 13µM*, HT1080NT lethal 16µM*, HT1080 IDH1KD tx inconclusive and IL-1B inflam inh inconclusive.
Screening Cc1onc(-c2c(F)cccc2Cl)c1C(=O)NCc1ccc(S(N)(=O)=O)cc1 returned TDP1 cell CPT -9%, TDP1 cell noCPT 10%, HT1080NT lethal 7%, HT1080 IDH1KD tx 5% and IL-1B inflam inh 16.
For C[C@@H]1CN(Cc2ccc3c(c2)CN(C(=O)c2ccc(Oc4ccccc4)o2)CCO3)C[C@H](C)O1 the results were TDP1 cell CPT -14%[9.04 µM] and TDP1 cell noCPT 12µM*.
For Cc1cccc(N2CCN(C(=O)Cn3nc(Cc4ccncc4)c4ccccc4c3=O)CC2)c1C the results were TDP1 cell CPT inconclusive, TDP1 cell noCPT inconclusive, HT1080NT lethal 1%, HT1080 IDH1KD tx -1% and IL-1B inflam inh -12.
Screening O=C(COC(=O)COc1ccccc1F)NC1CC1 returned TDP1 cell CPT 8%, TDP1 cell noCPT -3%, HT1080NT lethal 1%, HT1080 IDH1KD tx 2% and IL-1B inflam inh 8.
`COc1cc(CNc2ccc3[nH]c(=O)[nH]c3c2)cc(Cl)c1OCc1ccc(F)cc1` gave TDP1 cell CPT 18µM* and TDP1 cell noCPT 15µM*.
COc1ccc(/C=C/C(=O)Nc2sc(Cc3ccccc3)c(C)c2C(N)=O)cc1 was read as TDP1 cell CPT -20%, TDP1 cell noCPT -28%, HT1080NT lethal 1%, HT1080 IDH1KD tx -5% and IL-1B inflam inh -4.
`COc1ccccc1CN1CC2(CCN(C(=O)c3ccncc3)CC2)C1` gave TDP1 cell CPT 19% and TDP1 cell noCPT -11%.
Screening O=C(c1ccc(C(F)(F)F)cc1)N1CCC(=O)N(C(CO)Cc2ccccc2)CC1 (configuration not stated) returned TDP1 cell CPT inconclusive, TDP1 cell noCPT inconclusive, HT1080NT lethal 10%, HT1080 IDH1KD tx 0% and IL-1B inflam inh 29.
`CCOCC(=O)N1CCN(c2ccc(F)cc2)CC1` gave TDP1 cell CPT 2%, TDP1 cell noCPT -8%, HT1080NT lethal 19%, HT1080 IDH1KD tx 13% and IL-1B inflam inh -8.
`COc1ccc(Cc2nc3ccc(C(=O)NCc4ncc(C)[nH]4)cc3o2)cc1OC` gave TDP1 cell CPT -25%, TDP1 cell noCPT 12%, HT1080NT lethal -2%, HT1080 IDH1KD tx -7% and IL-1B inflam inh 0.
Cc1ccc(S(=O)(=O)N2CCC(NC(=O)c3ccccc3)CC2)cc1 was read as TDP1 cell CPT 21%, TDP1 cell noCPT -6%, HT1080NT lethal -11%, HT1080 IDH1KD tx -9% and IL-1B inflam inh 0.
For Cc1ccc(-c2nnc(NC(=O)c3ccc([N+](=O)[O-])o3)o2)c(C)c1 the results were TDP1 cell CPT 16µM*, TDP1 cell noCPT 13µM*, HT1080NT lethal inconclusive, HT1080 IDH1KD tx inconclusive and IL-1B inflam inh inconclusive.
Cc1cccc(C2=NC(C(F)(F)F)(C(F)(F)F)c3c(n(-c4ccc(F)cc4)c(=O)[nH]c3=O)N2)c1 was read as TDP1 cell CPT 21µM*, TDP1 cell noCPT 16µM*, HT1080NT lethal -4%, HT1080 IDH1KD tx -1% and IL-1B inflam inh 3.
`Cc1cc([N+](=O)[O-])nn1CC(=O)N/N=C/c1ccc(O)cc1O` gave TDP1 cell CPT 8.2µM*, TDP1 cell noCPT 6.5µM*, HT1080NT lethal inconclusive, HT1080 IDH1KD tx inconclusive and IL-1B inflam inh 249.
Screening CC(C)[C@@H]1CC2=C(C(=O)OC(C)(C)O2)[C@H](CCc2ccccc2)O1 returned TDP1 cell CPT inconclusive, TDP1 cell noCPT inconclusive, HT1080NT lethal -15%, HT1080 IDH1KD tx 16µM* and IL-1B inflam inh 17.
For Cc1ccc2c(C)c(C(=O)N3CCN(c4ncccn4)CC3)oc2c1C the results were TDP1 cell CPT 21µM*, TDP1 cell noCPT 16µM*, HT1080NT lethal -14%, HT1080 IDH1KD tx -12% and IL-1B inflam inh -6.
For CCOc1ccc(NS(=O)(=O)c2ccc3[nH]cc(C(=O)NC4CCCC4)c(=O)c3c2)cc1 the results were TDP1 cell CPT -1% and TDP1 cell noCPT -23%.
Screening CCC(=O)c1ccc(N2CCN(C(=O)COc3ccc(F)cc3)CC2)c(F)c1 returned TDP1 cell CPT 21µM*, TDP1 cell noCPT 23µM*, HT1080NT lethal -2%, HT1080 IDH1KD tx -7% and IL-1B inflam inh -8.
`Cc1c(NC(=O)C(C)OC(=O)c2ccc([N+](=O)[O-])s2)c(=O)n(-c2ccccc2)n1C` (configuration not stated) gave TDP1 cell CPT 23µM*, TDP1 cell noCPT 16µM*, HT1080NT lethal -12%, HT1080 IDH1KD tx -3% and IL-1B inflam inh 34.
CCOC(=O)C1C(=O)CC(C)(O)C(C(=O)OCC)C1c1ccc(NC(C)=O)cc1 (configuration not stated) was read as TDP1 cell CPT -3%, TDP1 cell noCPT 1%, HT1080NT lethal 12%, HT1080 IDH1KD tx 4% and IL-1B inflam inh 2.
CC(/C=N/NC(=O)COc1ccccc1C)=N\NC(=O)COc1ccccc1C was read as TDP1 cell CPT inconclusive, TDP1 cell noCPT inconclusive, HT1080NT lethal -2%, HT1080 IDH1KD tx -2% and IL-1B inflam inh -8.
`Cc1nn(-c2ccccc2)c(C)c1C(=O)OCC(=O)NC12CC3CC(CC(C3)C1)C2` gave TDP1 cell CPT inconclusive, TDP1 cell noCPT 23µM*, HT1080NT lethal 2%[9.24 µM], HT1080 IDH1KD tx -28% and IL-1B inflam inh -30.
CC(=O)Nc1ccc(S(=O)(=O)N2CCN=C2SCc2ccccc2C)cc1 was read as TDP1 cell CPT inconclusive, TDP1 cell noCPT 16µM*, HT1080NT lethal -3%, HT1080 IDH1KD tx -2% and IL-1B inflam inh -3.
NC(=O)N\N=C/C=C/C=C/c1ccc(F)cc1 was read as TDP1 cell CPT 23%, TDP1 cell noCPT -4%, HT1080NT lethal 9%, HT1080 IDH1KD tx 14% and IL-1B inflam inh -3.
`O=C(Nc1ccc(C(=O)O)cc1)/C(=C\c1ccccc1)NC(=O)c1ccccc1` gave TDP1 cell CPT 3%, TDP1 cell noCPT -6%, HT1080NT lethal 0%, HT1080 IDH1KD tx 11% and IL-1B inflam inh 0.
`CCCNC(=O)c1c[nH]c2ccc(S(=O)(=O)N(C)c3ccc(OCC)cc3)cc2c1=O` gave TDP1 cell CPT inconclusive, TDP1 cell noCPT 23µM*, HT1080NT lethal -10%, HT1080 IDH1KD tx -20% and IL-1B inflam inh -3.

Screening results (PubChem)
